# Data reported in PubChem BioAssay AID1159580 (chemical genetic matrix, 2015).
# About 2,000 (36%) of roughly 5,500 compounds were called active. About 18% were inconclusive and are not listed. Some of the results follow. A number with no mark means an inactive call. No stated cut-off is given here; in the data, active means normalized growth mostly below about 0.91 (no sharp cut-off); inconclusive means no clear call, values can overlap the other calls; inactive means mostly above about 0.92.
# Assay: chemical genetic growth profiling, strain panel (AID 1159580);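 further: tested at 20 µM; growth read once vehicle control cultures reached saturation at 30 °C; 1 = growth at the plate median or of vehicle wells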
# Settings: growth OD
# [1] = S. cerevisiae deletion strains, locus YDL101C, strain DUN1, stronger effect = lower value
# [2] = S. cerevisiae deletion strains, locus YHR030C, strain SLT2, stronger effect = lower value
structure (smiles),measurement,setting,value
CN(NC(=S)Nc1cc(Cl)ccc1Cl)c1ccc(C(F)(F)F)cc1[N+](=O)[O-],normalized growth,"S. cerevisiae deletion strains, locus YAR019C, strain CDC15, stronger effect = lower value",0.972
same,normalized growth,"S. cerevisiae deletion strains, locus YBL105C, strain PKC1, stronger effect = lower value",0.972
same,normalized growth,"S. cerevisiae deletion strains, locus YBR135W, strain CKS1, stronger effect = lower value",0.982
same,normalized growth,"S. cerevisiae deletion strains, locus YBR136W, strain MEC1, stronger effect = lower value",0.97
same,normalized growth,"S. cerevisiae deletion strains, locus YBR160W, strain CDC28, stronger effect = lower value",0.979
same,normalized growth,"S. cerevisiae deletion strains, locus YDL017W, strain CDC7, stronger effect = lower value",0.972
same,normalized growth,"S. cerevisiae deletion strains, locus YDL028C, strain MPS1, stronger effect = lower value",0.985
same,normalized growth,[1],0.969
same,normalized growth,"S. cerevisiae deletion strains, locus YDL108W, strain KIN28, stronger effect = lower value",0.969
same,normalized growth,"S. cerevisiae deletion strains, locus YDL132W, strain cdc53, stronger effect = lower value",0.97
same,normalized growth,"S. cerevisiae deletion strains, locus YDL214C, strain PRR2, stronger effect = lower value",0.946
same,normalized growth,"S. cerevisiae deletion strains, locus YDR052C, strain DBF4, stronger effect = lower value",0.965
same,normalized growth,"S. cerevisiae deletion strains, locus YDR054C, strain cdc34, stronger effect = lower value",0.97
same,normalized growth,"S. cerevisiae deletion strains, locus YDR226W, strain ADK1, stronger effect = lower value",0.984
same,normalized growth,"S. cerevisiae deletion strains, locus YDR477W, strain SNF1, stronger effect = lower value",0.964
same,normalized growth,"S. cerevisiae deletion strains, locus YER123W, strain YCK3, stronger effect = lower value",0.893
same,normalized growth,"S. cerevisiae deletion strains, locus YER133W, strain GLC7, stronger effect = lower value",0.949
same,normalized growth,"S. cerevisiae deletion strains, locus YFL009W, strain cdc4, stronger effect = lower value",0.977
same,normalized growth,"S. cerevisiae deletion strains, locus YFL029C, strain CAK1, stronger effect = lower value",0.979
same,normalized growth,"S. cerevisiae deletion strains, locus YFR003C, strain YPI1, stronger effect = lower value",0.973
same,normalized growth,"S. cerevisiae deletion strains, locus YFR019W, strain FAB1, stronger effect = lower value",0.977
same,normalized growth,"S. cerevisiae deletion strains, locus YFR028C, strain CDC14, stronger effect = lower value",0.978
same,normalized growth,"S. cerevisiae deletion strains, locus YGR040W, strain KSS1, stronger effect = lower value",0.96
same,normalized growth,"S. cerevisiae deletion strains, locus YGR052W, strain FMP48, stronger effect = lower value",0.96
same,normalized growth,"S. cerevisiae deletion strains, locus YGR092W, strain DBF2, stronger effect = lower value",0.825
same,normalized growth,[2],0.711 (active)
same,normalized growth,"S. cerevisiae deletion strains, locus YHR079C, strain IRE1, stronger effect = lower value",0.785
same,normalized growth,"S. cerevisiae deletion strains, locus YHR082C, strain KSP1, stronger effect = lower value",1.03
same,normalized growth,"S. cerevisiae deletion strains, locus YHR205W, strain SCH9, stronger effect = lower value",0.886
same,normalized growth,"S. cerevisiae deletion strains, locus YIL147C, strain SLN1, stronger effect = lower value",0.971
same,normalized growth,"S. cerevisiae deletion strains, locus YJL095W, strain BCK1, stronger effect = lower value",0.885
same,normalized growth,"S. cerevisiae deletion strains, locus YJL128C, strain PBS2, stronger effect = lower value",0.929
same,normalized growth,"S. cerevisiae deletion strains, locus YJL157C, strain FAR1, stronger effect = lower value",0.915
same,normalized growth,"S. cerevisiae deletion strains, locus YJR016C, strain ILV3, stronger effect = lower value",0.971
same,normalized growth,"S. cerevisiae deletion strains, locus YJR066W, strain TOR1 (second series), stronger effect = lower value",0.915
same,normalized growth,"S. cerevisiae deletion strains, locus YJR066W, strain TOR1, stronger effect = lower value",0.973
same,normalized growth,"S. cerevisiae deletion strains, locus YKL048C, strain ELM1, stronger effect = lower value",0.938
same,normalized growth,"S. cerevisiae deletion strains, locus YKL067W, strain YNK1, stronger effect = lower value",0.953
same,normalized growth,"S. cerevisiae deletion strains, locus YKL101W, strain HSL1, stronger effect = lower value",0.964
same,normalized growth,"S. cerevisiae deletion strains, locus YKL193C, strain SDS22, stronger effect = lower value",0.952
same,normalized growth,"S. cerevisiae deletion strains, locus YKL203C, strain TOR2, stronger effect = lower value",0.99
same,normalized growth,"S. cerevisiae deletion strains, locus YLR113W, strain HOG1, stronger effect = lower value",0.74 (active)
same,normalized growth,"S. cerevisiae deletion strains, locus YLR133W, strain CKI1, stronger effect = lower value",0.929
same,normalized growth,"S. cerevisiae deletion strains, locus YLR403W, strain SFP1, stronger effect = lower value",0.929
same,normalized growth,"S. cerevisiae deletion strains, locus YML070W, strain DAK1, stronger effect = lower value",0.922
same,normalized growth,"S. cerevisiae deletion strains, locus YMR001C, strain CDC5, stronger effect = lower value",0.971
same,normalized growth,"S. cerevisiae deletion strains, locus YMR205C, strain PFK2 (second series), stronger effect = lower value",0.967
same,normalized growth,"S. cerevisiae deletion strains, locus YMR277W, strain FCP1, stronger effect = lower value",0.972
same,normalized growth,"S. cerevisiae deletion strains, locus YNL006W, strain LST8, stronger effect = lower value",0.974
same,normalized growth,"S. cerevisiae deletion strains, locus YNL020C, strain ARK1, stronger effect = lower value",0.897
same,normalized growth,"S. cerevisiae deletion strains, locus YNL161W, strain CBK1, stronger effect = lower value",0.977
same,normalized growth,"S. cerevisiae deletion strains, locus YNL183C, strain NPR1, stronger effect = lower value",0.972
same,normalized growth,"S. cerevisiae deletion strains, locus YNL207W, strain RIO2, stronger effect = lower value",0.976
same,normalized growth,"S. cerevisiae deletion strains, locus YNL222W, strain SSU72, stronger effect = lower value",0.982
same,normalized growth,"S. cerevisiae deletion strains, locus YNL307C, strain MCK1 (second series), stronger effect = lower value",0.932
same,normalized growth,"S. cerevisiae deletion strains, locus YOL078W, strain AVO1, stronger effect = lower value",0.974
same,normalized growth,"S. cerevisiae deletion strains, locus YOL136C, strain PFK27, stronger effect = lower value",0.903
same,normalized growth,"S. cerevisiae deletion strains, locus YOR061W, strain CKA2, stronger effect = lower value",0.907
same,normalized growth,"S. cerevisiae deletion strains, locus YOR119C, strain RIO1, stronger effect = lower value",1.04
same,normalized growth,"S. cerevisiae deletion strains, locus YOR231W, strain MKK1, stronger effect = lower value",0.847
same,normalized growth,"S. cerevisiae deletion strains, locus YOR329C, strain SCD5, stronger effect = lower value",0.97
same,normalized growth,"S. cerevisiae deletion strains, locus YPL031C, strain PHO85, stronger effect = lower value",0.937
same,normalized growth,"S. cerevisiae deletion strains, locus YPL153C, strain RAD53, stronger effect = lower value",0.942
same,normalized growth,"S. cerevisiae deletion strains, locus YPL204W, strain HRR25, stronger effect = lower value",0.911
same,normalized growth,"S. cerevisiae deletion strains, locus YPL209C, strain IPL1, stronger effect = lower value",0.977
same,normalized growth,"S. cerevisiae deletion strains, locus YPL256C, strain CLN2, stronger effect = lower value",0.762 (active)
same,normalized growth,"S. cerevisiae deletion strains, locus YPR025C, strain CCL1, stronger effect = lower value",0.981
same,normalized growth,"S. cerevisiae deletion strains, locus YPR106W, strain ISR1, stronger effect = lower value",0.981
same,normalized growth,"S. cerevisiae deletion strains, locus YPR111W, strain DBF20, stronger effect = lower value",0.959
same,normalized growth,"S. cerevisiae deletion strains, strain NNK1, stronger effect = lower value",0.951
same,normalized growth,"S. cerevisiae deletion strains, strain TSCII, stronger effect = lower value",0.968
NC(=S)Nc1cc(Cl)ccc1Cl,normalized growth,"S. cerevisiae deletion strains, locus YAL013W, strain DEP1, stronger effect = lower value",0.99
same,normalized growth,"S. cerevisiae deletion strains, locus YBR229C, strain ROT2, stronger effect = lower value",0.976
same,normalized growth,[1],0.975
same,normalized growth,"S. cerevisiae deletion strains, locus YDR150W, strain NUM1, stronger effect = lower value",0.906
same,normalized growth,"S. cerevisiae deletion strains, locus YEL061C, strain CIN8, stronger effect = lower value",0.961
same,normalized growth,"S. cerevisiae deletion strains, locus YGR078C, strain PAC10, stronger effect = lower value",0.975
same,normalized growth,"S. cerevisiae deletion strains, locus YGR229C, strain SMI1, stronger effect = lower value",1
same,normalized growth,[2],0.888
same,normalized growth,"S. cerevisiae deletion strains, locus YHR087W, strain rtc3, stronger effect = lower value",0.953
same,normalized growth,"S. cerevisiae deletion strains, locus YJR043C, strain POL32, stronger effect = lower value",0.997
same,normalized growth,"S. cerevisiae deletion strains, locus YJR075W, strain HOC1, stronger effect = lower value",0.997
same,normalized growth,"S. cerevisiae deletion strains, locus YKL190W, strain CNB1, stronger effect = lower value",0.999
same,normalized growth,"S. cerevisiae deletion strains, locus YLR039C, strain RIC1, stronger effect = lower value",0.947
same,normalized growth,"S. cerevisiae deletion strains, locus YLR058C, strain SHM2 (second series), stronger effect = lower value",0.981
same,normalized growth,"S. cerevisiae deletion strains, locus YLR085C, strain ARP6, stronger effect = lower value",0.919
same,normalized growth,"S. cerevisiae deletion strains, locus YLR262C, strain YPT6, stronger effect = lower value",0.979
same,normalized growth,"S. cerevisiae deletion strains, locus YML094W, strain GIM5, stronger effect = lower value",0.915
same,normalized growth,"S. cerevisiae deletion strains, locus YMR219W, strain ESC1, stronger effect = lower value",1
same,normalized growth,"S. cerevisiae deletion strains, locus YMR263W, strain SAP30, stronger effect = lower value",0.969
same,normalized growth,"S. cerevisiae deletion strains, locus YNL128W, strain TEP1, stronger effect = lower value",0.993
same,normalized growth,"S. cerevisiae deletion strains, locus YNL153C, strain GIM3, stronger effect = lower value",1
same,normalized growth,"S. cerevisiae deletion strains, locus YNL298W, strain CLA4 (second series), stronger effect = lower value",0.944
same,normalized growth,"S. cerevisiae deletion strains, locus YNL322C, strain KRE1, stronger effect = lower value",0.987
same,normalized growth,"S. cerevisiae deletion strains, locus YNR030W, strain Alg12, stronger effect = lower value",0.988
same,normalized growth,"S. cerevisiae deletion strains, locus YPL055C, strain LGE1, stronger effect = lower value",0.835
same,normalized growth,"S. cerevisiae deletion strains, locus YPL241C, strain CIN2, stronger effect = lower value",0.988
same,normalized growth,"S. cerevisiae deletion strains, locus YPR135W, strain CTF4, stronger effect = lower value",0.84
same,normalized growth,"S. cerevisiae strains, strain wild type, stronger effect = lower value",0.99
